Source: PubChem (National Center for Advancing Translational Sciences (NCATS))
The list is not random: actives were taken first. Their share in the collection is about 12%.
MARV entry inh: qHTS for inhibitors of binding or entry into cells for Marburg Virus; Marburg virus pseudotyped entry inhibition, cell reporter; Potency, µM (series often up to 37.8 µM), without a hit: at the highest dose activity change, negative = inhibition, hits mostly inhibitors; 300,000 compounds, 1.8% hits; AID 540276, 2011; calls by dose curve; tested in HEK293 cells; further: potency means the concentration at half of the fitted maximal effect; on the % scale 0 is the no-effect control and ±100 the full control effect
Cycloheximide cs: Cycloheximide Counterscreen for Small Molecule Inhibitors of Shiga Toxin. cell reporter, cycloheximide protein synthesis inhibition counterscreen. max response, %. 300,000 compounds, 12% hits; in the data active means max response mostly above about 13%, no sharp cut-off; inactive means mostly below about 14%; further: read at 38.3 µM for the half of the compounds with a filed dose; 0% is about no effect
LASV entry inh: qHTS for Inhibitors of binding or entry into cells for Lassa Virus | Lassa virus pseudotype entry inhibition, cell reporter | Potency, µM (titrated, usually from 37.9 µM), for the others: at the top dose activity change, negative = inhibition, actives largely listed as inhibitors | 300,000 compounds, 1.2% hits | AID 540256, 2011; calls by dose curve; tested in HEK293 cells; further: potency means the concentration at half of the fitted maximal effect; on the % scale 0 is the no-effect control and ±100 the full control effect; nearly all actives have a fitted effect of over 50% in size
Shiga inhibitor: A qHTS for Small Molecule Inhibitors of Shiga Toxin | inhibition, % at 38.7 µM | Vero cells, Shiga toxin protein synthesis inhibition reporter | 290,000 compounds, 9.2% hits | AID 2315, 2010; in the data active means inhibition mostly above about 28%, no sharp cut-off; inactive means mostly below about 43%; further: 0% is about no effect
An asterisk follows results filed as active; ? = inconclusive; nt = no result given; ! = not active in a repeat; [ ] = dose if it differs, or a comment.

SMILES	MARV entry inh	Cycloheximide cs	LASV entry inh	Shiga inhibitor
CC(=O)OCC(NC(=O)C(C)NC(=O)OC(C)(C)C)C1OC(n2cc(F)c(=O)[nH]c2=O)C(OC(C)=O)C1OC(C)=O (centres undefined)	nt	-4	nt	-6
COc1ccccc1CCNC(=O)C(=O)NCC1OCCN1S(=O)(=O)c1cccs1 (centres undefined)	4%	34*	?	25*
CCc1ccc(NC(=S)Nc2cccc3cnccc23)cc1	?	36*	?	65*
O=C(NCc1ccccc1)c1cccc(COc2ccc(Cl)cc2)c1	?	130*	?	200*
CCN(CC)CCNC(=O)c1sc2nc3n(c(=O)c2c1C)CCCCC3	nt	nt	10%[46.1 µM]	nt
CCn1nnnc1SCC(=O)Nc1nc(C)c(C)s1	13%[46.1 µM]	29*	4%	44*
COc1ccc(CC(=O)NNc2ncnc3c2cnn3C)cc1OC	?	-2	2%	-5
COc1ccc(-c2noc(COc3ccccc3OC)n2)cc1OC	nt	13*	nt	50*
CCOC(=O)N1CCN(c2nc(-c3ccc(Cl)cc3)cs2)CC1	-1%	36*	5%	46*
COc1ccc(-c2cc3nc[nH]c(=O)c3s2)cc1	-48%	35*	?	67
CC(C)(O)C(=O)NN(Cc1ccccc1)c1ccccc1	?	28*	-3%	33*
COc1ccc(C(=O)CCNc2ccc(F)cc2)cc1	22%	28*	9%	82*
Cc1ccc(C)c(OCCn2cc(/C=C(/C#N)C(=O)NCC3CCCO3)c3ccccc32)c1 (centres undefined)	?	-3	?	-11
COc1ccc2c(c1)CCc1cnoc1-2	3%	nt	29%	nt
CC(C)(C)c1ccc(OC(=O)c2ccc3nsnc3c2)cc1	1%	-5	?	17
COCCn1c(-c2cc(OC)c(OC)c(OC)c2)nc2oc3ccccc3c(=O)c2c1=O	?	-3	5.8µM*	10
COc1ccc(C=C(C#N)c2ccc(OC)cc2)cc1	7.9µM*	nt	?	nt
Cc1ccc(C(=O)CCC(=O)Nc2ccccc2C)c(C)c1	15%[46.1 µM]	29*	10%[46.1 µM]	12
COc1cccc(/C=N/c2oc(-c3ccccc3)cc2C#N)c1O	?	24*	-2%	0
CC(/C=N/NC(=O)Cn1cnc2c1c(=O)n(C)c(=O)n2C)=C\c1ccccc1	?	-5	-4%	13
Cc1cc(-n2cnnn2)cc(C)c1S(=O)(=O)N(C)c1ccccc1	?	11	1%[46.1 µM]	-3
CC(=O)[C@H]1[C@@H]2C(=O)N(c3cccc(Cl)c3)C(=O)[C@@H]2[C@H]2c3ccccc3C=CN21	0%	11	-6%	13
Cc1ccc(NC(=O)c2cc(C)nc3ccccc23)cc1	nt	2	nt	-16
Cc1ccc(C)c(S(=O)(=O)N2CCN(C(=O)C3CC3C)CC2)c1 (centres undefined)	21%	nt	-7%	nt
Cc1sc2ncnc(N3CCC(C(=O)Nc4cc(Cl)ccc4Cl)CC3)c2c1C	1%	nt	-8%	nt
SMILES	MARV entry inh	Cycloheximide cs	LASV entry inh	Shiga inhibitor
CC(CN1CCCCC1)OC(=O)C(C)(c1ccccc1)c1ccccc1 (centres undefined)	?	2	?	-16
COc1cc2c3cc1Oc1c(OC)c(OC)cc4c1[C@@H](Cc1ccc(OC(=O)c5ccc([N+](=O)[O-])cc5)c(c1)Oc1ccc(cc1)C[C@@H]3N(C)CC2)N(C)CC4	nt	-4	nt	7
COc1ccc(NC(=O)C2Cc3cccc(OC)c3O/C2=N\O)cc1 (centres undefined)	nt	-2	nt	2
COc1ccc(Nc2nc(N3CCCC3)nc3ccccc23)c(OC)c1	?	-4	16µM*	17
COC(=O)Cc1ccc(NC(=S)N2CCCC(C)C2)cc1 (centres undefined)	?	41*	?	11
Cc1cccc(NC(=S)NC(=O)c2ccc(Br)o2)c1C	nt	1	nt	32
Cc1cc(NC(=O)/C=C/c2ccc(Cl)cc2)no1	?	23*	18%	73*
O=C(O)C(=O)/C(=C\c1cccc(Cl)c1)c1ccc2ccccc2n1	5%[46.1 µM]	93*	1%	110*
COc1ccc(C2c3c(ncn(Cc4ccco4)c3=N)Oc3ccc4ccccc4c32)cc1 (centres undefined)	?	-1	?	38
COc1ccc(C(=O)OCCN2CCCCC2)cc1	?	48*	?	51*
O=C(c1cncs1)N1CCCC(CNS(=O)(=O)c2cccs2)C1 (centres undefined)	12%[46.1 µM]	1	9%[46.1 µM]	-8
CCOC(=O)C1(CC2CC2)CCN(C(=O)c2cccnc2C)CC1	?	17*	-2%[46.1 µM]	24
O=C(CNC(=O)c1ccco1)Nc1ccc(Cl)cc1	?	27*	?	34*
COc1ccccc1OCc1nnc(SCC(=O)Nc2nnc(C3CC3)s2)n1C	-15%[46.1 µM]	-1	-3%	-13
Cc1cc(C(=O)Nc2cnn(Cc3ccc(Cl)cc3Cl)c2)no1	13%	15*	?	35*
Nc1ccc(OCc2ccccc2)cc1	nt	17*	nt	36*
CN(CC(=O)Nc1ccc(N2CCOCC2)cc1)C(=O)CCc1cc(C(C)(C)C)c(O)c(C(C)(C)C)c1	-3%	nt	0%	nt
Cc1ccc(O)c(NC(=O)c2cc(-c3ccccc3)on2)c1	?	66*	?	nt
CC(=O)c1ccc(NC(=O)C(C)Sc2nnc3ccccn23)cc1 (centres undefined)	10%	nt	-6%	nt
CC(C)(C)c1cc(NC(=O)Nc2ccccc2OC(F)(F)F)no1	nt	5	nt	13
N/C(Cc1nc(-c2ccc(Br)cc2)cs1)=N\O	?	26*	8%[46.1 µM]	78*
Cc1cc(C)cc(NC(=O)Nc2ccc3c(c2)CCC3)c1	nt	-3	nt	-2
COc1cc(C(=O)N/N=C/c2sc(=O)n(-c3ccccc3)c2Cl)cc(OC)c1OC	-49%	19*	?	16
CC(C)CC(CC(C)C)=NNC(=O)c1ccc2c(c1)OCO2	10%[46.1 µM]	52*	0%[46.1 µM]	74*
N#C/C(=C\c1c(Oc2ccc(Cl)cc2)nc2ccccn2c1=O)C(=O)NC1CCS(=O)(=O)C1 (centres undefined)	?	11	3.5µM*	-11
SMILES	MARV entry inh	Cycloheximide cs	LASV entry inh	Shiga inhibitor
COc1ccc(/C=C/C(=O)Nc2cccc(C(C)=O)c2)cc1	?	60*	-26%	68*
CCn1c2ccccc2c2cc(NC(=O)c3cc(OC)c(OC)c(OC)c3)ccc21	1.4µM*	-5	?	-6
CC(C)(C)NC(=O)C(=O)NNC(=O)c1cccc(Br)c1	18%[46.1 µM]	17*	-15%	47*
CCOC(=O)Cc1csc(NC(=O)CN2CCOCC2)n1	-16%[46.1 µM]	-1	10%[46.1 µM]	-5
Cc1ccc(NC(=O)OC(C)CNC(=O)Oc2cccc(C)c2)cc1 (centres undefined)	nt	38*	nt	74*
COc1ccc(C2=NOC(Cn3nc(C(=O)O)cc3-c3ccccc3)C2)cc1 (centres undefined)	nt	-2	nt	8
COc1cccc(C(=O)NCC(=O)OCC(=O)c2ccccc2)c1	?	29*	6%	83*
CCOC(=O)C1(Cc2ccccc2C(F)(F)F)CCN(C2CCN(C(C)C)CC2)CC1	7.3µM*	-4	?	-9
C#CCNc1ccc([N+](=O)[O-])cc1	0%[46.1 µM]	16*	-17%	22
Cn1c(SCC(=O)Nc2ccc(NC(=O)c3cccs3)cc2)nnc1-c1ccncc1	17%[46.1 µM]	-2	2%	-4
